Compound activity: PubChem BioAssay, Sanford-Burnham Center for Chemical Genomics
CYP2C9 activ: activators of human CYP2C9; P11712; recombinant CYP2C9, luciferin-H conversion, luminescence; hits give high values; factor 1 = untreated enzyme, 0 = blocked; activation factor at 5 µM; 96,000 tested, 1.4% active;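 active = activation factor of 2 or more for CYP2C9 at a 5 µM dose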;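 note: 0 = sulfaphenazole-blocked wells and 1 = vehicle-only wells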
Target sequence (P11712 whole entry, looked up): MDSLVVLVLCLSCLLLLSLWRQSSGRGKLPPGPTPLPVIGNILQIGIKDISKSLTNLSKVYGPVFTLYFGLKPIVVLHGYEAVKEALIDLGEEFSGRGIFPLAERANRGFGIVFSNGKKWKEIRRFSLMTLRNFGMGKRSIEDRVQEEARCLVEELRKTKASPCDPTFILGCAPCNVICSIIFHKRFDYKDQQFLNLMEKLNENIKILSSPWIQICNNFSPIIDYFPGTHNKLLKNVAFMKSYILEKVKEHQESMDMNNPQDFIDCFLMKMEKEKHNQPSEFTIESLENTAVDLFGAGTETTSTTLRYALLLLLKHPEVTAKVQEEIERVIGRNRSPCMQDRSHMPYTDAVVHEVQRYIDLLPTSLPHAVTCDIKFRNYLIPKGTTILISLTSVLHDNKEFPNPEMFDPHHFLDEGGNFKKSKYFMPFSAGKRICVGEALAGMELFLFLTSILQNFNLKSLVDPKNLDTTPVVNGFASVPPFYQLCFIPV
CYP2C19 act: activators of human cytochrome P450 2C19. P33261. recombinant CYP2C19, luciferin-H EGE luminescence; hits give high values; 0 = fully inhibited enzyme, 1 = untreated enzyme. activation factor at 5 µM. 96,000 tested, under 10 active. AID 1025;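 active = activation factor of at least 2 at 5 µM in the primary screen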;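 note: 0 = wells with 2.5 mM tranylcypromine and 1 = vehicle-only wells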
Mac1 fbg enh: increases human CD11b/CD18 adhesion to fibrinogen. P05107+P11215. K562 CD11b/CD18 adhesion to fibrinogen, ATPlite luminescence. activation, % at 10 µM. 93,000 tested, 0.07% active. AID 1499;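 active = 10 µM primary screen giving 50% or more activity, confirmed by 40% or more on retest at that dose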
CYP2C19 inh: blocks human cytochrome P450 2C19. P33261. inhibition, % at 5 µM. 96,000 tested, 21% active. CYP2C19 Supersomes, luciferin-H EGE luminescence, 30 min. AID 778;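 active = CYP2C19 inhibition above a set limit at 5 µM in the primary screen, cut at about 50% in these data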;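 note: plate controls were negative control wells for no effect and 2.5 mM tranylcypromine positive control for full effect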
CYP2C9 inhib: human CYP2C9 inhibition | AID 777 | P11712 | inhibition, % at 5 µM | CYP2C9 Supersomes, luciferin-H conversion, luminescence | 96,000 tested, 20% active;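 active = blocking of liver enzyme CYP2C9 beyond about 50% at 5 µM, limit read from the data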
CD11b adhes inh: blocks human CD11b/CD18 adhesion to fibrinogen. P05107+P11215. inhibition, % at 10 µM. K562 CD11b/CD18 adhesion to fibrinogen, ATPlite luminescence; Mn2+ added to activate the integrin. AID 1497. 93,000 tested, 0.54% active;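 active = primary inhibition of 50% or more at 10 µM, then 40% or more on retest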
* hit, by the source's call; / = no result given. This is a sample that favours compounds with a hit; in the whole collection about 28% have one here.

SMILES	CYP2C9 activ	CYP2C19 act	Mac1 fbg enh	CYP2C19 inh	CYP2C9 inhib	CD11b adhes inh
COc1ccc(-n2nc(C(=O)NCC(=O)NCc3ccco3)c3ccccc3c2=O)cc1	0.4	0.9	2	9	62*	10
CS(=O)(=O)N(CC(=O)Nc1ccc(F)c(F)c1)c1cccc([N+](=O)[O-])c1	/	/	-2	/	/	-3
COc1cc2c(cc1NC(=O)CSc1nnc(COc3ccc(Cl)cc3)n1C)oc1ccccc12	0.6	0.8	/	23	42	/
Cc1ccc(C)c(S(=O)(=O)Nc2ccccc2C(=O)Nc2ccccc2N2CCOCC2)c1	0	0.1	-4	94*	97*	50*
COc1ccc([N+](=O)[O-])cc1NC(=S)NC(NC(=O)C(c1ccccc1)c1ccccc1)C(Cl)(Cl)Cl (stereo not given)	0.3	0.8	-1	16	69*	-12
CC(Oc1ccc(Cl)cc1Cl)C(=O)N(Cc1ccco1)C1CCS(=O)(=O)C1 (stereo not given)	0.8	0.5	-1	48	21	-8
CC(C)Oc1ccccc1C1CC(=O)Nc2cc3c(cc21)OCO3 (stereo not given)	0.2	0	1	99*	76*	-3
CC(C)c1cc(C(=O)NCc2cccnc2)no1	0.9	0.7	-2	26	13	-8
CC(C)C(=O)Nc1ccccc1N1CCN(S(C)(=O)=O)CC1	0.9	0.8	-1	18	6	-9
CCOC(=O)C1CCN(Cc2nc3ccccc3c(=O)n2-c2ccc(OCC)cc2)CC1	0.5	0.8	1	18	54*	18
CCOc1ccc2nc(NC(=O)CSc3ccc(Cl)cc3)sc2c1	0.4	0.9	1	6	63*	12
COc1ccc2c(CN(C)c3ccccc3)cc(=O)oc2c1	0.6	0	-1	97*	36	18
CC(C(=O)NC1CCCC1)N(C(=O)CS(=O)CC(=O)Nc1ccc(F)cc1)c1ccc2c(c1)OCCO2 (stereo not given)	0.6	0.7	/	29	41	/
O=C1CC(c2ccc(S(=O)(=O)Nc3cc(C(F)(F)F)cc(C(F)(F)F)c3)cc2)CN1 (stereo not given)	0.2	0.6	-2	38	79*	1
COc1ccc(OC)c(NC(=O)c2ccc(NC(C)=O)cc2)c1	2.6*	1	-5	-1	-162	-8
Cc1noc(C)c1CSCC(=O)OCC(=O)NC1CCCCC1	0.9	0.8	-3	20	12	-23
COc1ccccc1N1CCN(C(=O)Nc2cccc(Cl)c2)CC1	1.2	0.7	-1	33	-18	-20
Cc1ccc(-c2ccc(/C=N/N3C(=O)C4C5C=CC(CC5)C4C3=O)o2)c([N+](=O)[O-])c1 (stereo not given)	0.3	1	3	-1	70*	2
Cc1ccc(-n2nnnc2SCC(=O)N2CC(=O)Nc3ccccc32)cc1	1.5	0.5	0	52*	-48	5
CCOC(=O)c1c(C)n(OC)c2ccc3c(no[n+]3[O-])c12	0.6	0.5	1	46	43	-8
CCOC(=O)C1CCCN(Cc2ccccc2F)C1 (stereo not given)	1.2	0.3	4	75*	-18	-16
Cc1c(Cc2c(Cl)cccc2Cl)c(=O)ccn1C(C)c1ccccc1 (stereo not given)	0.6	0.1	/	90*	45	/
c1ccc(Cn2nnc3c(Nc4ccc5c(c4)OCO5)nc(C4CC4)nc32)cc1	0.6	0.9	4	7	36	26
O=C(O)c1cc(=O)cc(C(=O)O)[nH]1	1.2	1.2	3	-20	-16	-29
CCOC(=O)c1c(NC(=O)CSc2nnc(CNc3ccc(F)cc3)o2)sc(C)c1C	0.4	0.9	4	12	63*	4
SMILES	CYP2C9 activ	CYP2C19 act	Mac1 fbg enh	CYP2C19 inh	CYP2C9 inhib	CD11b adhes inh
CCC(C)n1c(SC(C)C#N)nc2ccccc2c1=O (stereo not given)	0.3	0.5	-2	48	70*	2
Cn1ccnc1SCC(=O)Nc1cccc(C(F)(F)F)c1	1.5	0.1	-3	87*	-52	-3
Cc1ccc(N=C(NOCc2ccc(Cl)cc2Cl)c2nonc2N)c(C)c1	0.3	0.6	-3	42	74*	17
O=[N+]([O-])c1ccc(Sc2ccc(Cl)c(Cl)c2)nc1	1	0.9	2	6	-2	0
CCCNS(=O)(=O)c1cccc2cccnc12	1.8	0.9	4	10	-78	0
O=C(c1coc2ccccc2c1=O)N1CCN(c2cccc(C(F)(F)F)c2)CC1	0.5	0.8	/	24	53*	/
CSc1ccc(-c2nnn(Cc3ccccn3)n2)cc1	0.7	0.3	-6	67*	26	4
COc1ccc(Cn2c(CCC(=O)Nc3ccc(C)c(C)c3)nc3cccnc32)cc1	0	0.4	4	64*	98*	13
COc1cccc(C(=O)N2CCN(C(=O)c3cccc4ccccc34)CC2)c1OC	0.6	0.9	-2	10	36	2
O=S(=O)(Nc1nc2ccccc2nc1NCc1ccco1)c1cccs1	0.2	1.1	1	-7	78*	3
COC(=O)CSc1nnc(-c2ccc(OC)cc2OC)o1	1.1	0.9	-4	10	-10	-14
O=S(=O)(Nc1ncnc2sc3c(c12)CCC3)c1ccc(Cl)s1	0.2	0.9	-10	6	81*	87*
CCC(Sc1ncnc2sc(C)c(C)c12)C(=O)OC (stereo not given)	0.1	0.4	-3	65*	93*	-10
CC(=O)NCC1=C(NC(C)=O)C2CC1C(C)(C)C2C (stereo not given)	0.9	0.9	-3	9	11	-4
COc1ccc(CNC(=O)Cn2c(=O)oc3ccccc32)cc1OC	1.1	0.8	-3	19	-9	6
O=C(NCc1ccccc1F)C1CCCN(C(=O)NC2CCCCC2)C1 (stereo not given)	1	1	-2	-3	-1	-2
C=CC(O)(C#CCN(CC)CC)c1ccccc1 (stereo not given)	0.9	0.5	4	45	12	-43
CCCn1nc(NC(=O)c2ccncc2)c2cc3ccccc3nc21	0.1	0.1	-3	93*	95*	6
CN(CC1CCCO1)S(=O)(=O)c1ccc(C(=O)Nc2nc(-c3ccccn3)cs2)cc1 (stereo not given)	0.7	0.9	-4	13	26	-10
COc1ccc(OCCCC(=O)Nc2cccnc2)cc1	0.8	0.7	-4	26	25	10
Nn1c(SC/C=C/c2ccccc2)nnc1-c1ccncc1	0.9	0.5	0	54*	11	4
O=C(Nc1ccc2c(c1)N(Cc1ccccc1)C(=O)c1ccccc1S2)NC1CC1	0.2	0.1	8	87*	76*	18
O=C(N/N=C/c1ccc(O)cc1O)/C(=C/c1ccccc1)CCO	/	/	0	/	/	-11
